This is an account of results in ChEMBL document CHEMBL1157539, “Thousands of chemical starting points for antimalarial lead identification” (Nature, 2010).

For the test, the system named is HepG2. Nature of the test: GSK_TCMDC: Percent inhibition of human HepG2 cell line. Test compounds present at 10uM. It is filed as functional.
For the compound `COc1ccc2nccc([C@@H](O)CN3CCC(NC(=O)C(c4cc5ccccc5s4)N4CCN(c5ccccc5OC)CC4)CC3)c2c1` (stereo not given in full), the Inhibition amounted to 21%.

On to `COc1cc(NC(=O)/C=C/c2ccccc2OC(F)(F)F)cc(OCCN2CCN(CCN3CCOCC3)CC2)c1.O=C(O)C(=O)O`, for which the Inhibition was 20%.

Compound `O=C(/C=C/c1ccc(Cl)c(Cl)c1)NCCCCCN1CCC(NC(=O)Nc2ccc(F)c(Cl)c2)CC1` yielded an Inhibition of 98%.

`O=C(NCCCN1CCOCC1)c1cccc(Nc2nccc(Nc3ccc(Oc4ccccc4)cc3)n2)c1` returned an Inhibition of 34%.

`CCOC(=O)c1ccc(N2CCN(c3cc(C)ccc3C)CC2)c(NC(=O)Nc2ccc(Cl)c(Cl)c2)c1` registered an Inhibition of 7%.

Compound `CC(CN1CCN(C)CC1)C(=O)Nc1cccc(-c2ccc(-c3nc4ccccc4[nH]3)cc2)c1` (stereo not given) came in with an Inhibition of 2%.

As to `Cc1cccc2nc(-c3ccc(-c4ccc(NC(=O)Nc5ccsc5)cc4)cc3)[nH]c12`, the Inhibition is 49%.

Take `Cl.NC1=NC(c2ccccc2)N(c2ccccc2)C(N)=N1` (stereo not given): the Inhibition is listed as 0%.

As for `Cc1cc(CNC(=O)[C@H](CC2CCCCC2)Nc2ccc(C#N)c3ccccc23)c(C(F)(F)F)o1.O=C(O)C(F)(F)F`, the Inhibition is listed as 13%.

Turning to `COc1ccc(OC)c(-c2cccc(-c3cccc(NC(=O)c4ccc([N+](=O)[O-])o4)c3)n2)c1`, the Inhibition was found to be 75%.

With `CN1CCC(C(=O)Nc2ccc(-c3cccc(-c4nc5cc(F)ccc5[nH]4)c3)cc2)CC1`, the Inhibition was determined as 19%.

On to `CC(=O)Nc1ccc(C(=O)Nc2cccc(-c3ccc(-c4nc5cc(F)ccc5[nH]4)cc3)c2)cn1`, for which the Inhibition was 10%.

For the compound `CN(C)CCOc1cc(NC(=O)Nc2ccc(-c3ccncc3)c3ccccc23)ccc1I`, the Inhibition was 35%.

Take `Cc1ccc(C(=O)Nc2ccc(F)cc2)cc1-c1nc(NC2CC(C)(C)NC(C)(C)C2)nc2c1ccc(=O)n2-c1c(F)cccc1F`: the Inhibition was 16%.

The compound `O=C(C1CC1c1ccccc1)N(Cc1ccc(-c2ccc(CNCCc3ccccc3)cc2)cc1)C1CCNCC1.O=C(O)C(F)(F)F` (stereo not given) had an Inhibition of 36%.

`Nc1ncc(-c2cn[nH]c2)cc1-c1nc2ccc(F)cc2[nH]1` yielded an Inhibition of 38%.

For `Cc1nc(-c2nc(NCCc3c(C)noc3C)ncc2-c2ccsc2)sc1C`, the Inhibition stood at 12%.

On to `O=C(NCc1ccc(Cl)c(Cl)c1)c1cccc(C2CCCN(Cc3ccc4[nH]cnc4c3)C2)c1` (stereo not given), for which the Inhibition worked out at 3%.

In the case of `COc1ccccc1N1CCN(c2cccc3c2nc(-c2cncc(C#N)c2)n3CCNCc2ccccc2)CC1.O=C(O)C(F)(F)F`, the Inhibition was 0%.

Compound `O=C(Nc1ccc(OC2CCN(Cc3ccccc3)CC2)c(Cl)c1)c1cccs1.O=C(O)C(F)(F)F` displayed an Inhibition of 2%.

Compound `O=C(Cc1ccccc1)NC(c1ccco1)c1cc(Cl)c2cccnc2c1O` (stereo not given) had an Inhibition of 44%.

For the compound `COc1ccc(CNc2nc(NCc3ccccc3)c3cc(OC)c(OC)cc3n2)cc1OC`, the Inhibition is on record as 24%.

Compound `CC(=O)Nc1ccc(Cl)c(Cl)c1` registered an Inhibition of 5%.

The compound `CC(=O)Nc1ccc(OCCCCN(Cc2ccccc2C(F)(F)F)c2ccc(C(F)(F)F)c(C#N)c2)c(Cl)c1` came in with an Inhibition of 14%.

Compound `Cc1ccc(C)c(CC(=O)N2CCC(n3c(C)nc4ccc(F)cc43)CC2)c1` came in with an Inhibition of 0%.

With `N#Cc1cccc(C(=O)Nc2cccc(-c3ccc(CN4CCCC4)cc3)c2)c1.O=C(O)C(F)(F)F`, the Inhibition is reported as 11%.

`CCN(CC)CCCC(C)Nc1c2cc(OC)ccc2nc2cc(Cl)c([N+](=O)[O-])cc12` (stereo not given) registered an Inhibition of 12%.

`CCOc1ccc(-c2nc(NC(=O)Cc3cccc(OC)c3)sc2C)cc1` gave an Inhibition of 15%.

With `CCC1(CC)C(=O)N=C(N2CCCCC2)N(C)C1=O`, the Inhibition is listed as 0%.

Compound `COc1ccc(-c2ccc(NC(=O)c3cccc(F)c3)cc2)cc1CNC(C)C.O=C(O)C(F)(F)F` displayed an Inhibition of 17%.

Consider `O=C(Nc1ccc2c(c1)OCO2)NC1CCN(c2ccnc(NCc3ccc(F)cc3)n2)CC1`, for which the Inhibition amounted to 33%.

Compound `COC(=O)c1cccc(CNCc2cccc(-c3ccc(-c4nc5cccc(C)c5[nH]4)cc3)c2)c1.O=C(O)C(F)(F)F` displayed an Inhibition of 3%.

The compound `COc1ccc(CNCc2ccc(F)cc2)cc1-c1ccc(S(=O)(=O)NCCN2CCCC2)c(C)c1.O=C(O)C(F)(F)F` had an Inhibition of 55%.

As for `CCC(CC)(Cc1ccccc1)NC(=O)[C@H](CC1CCCCC1)Nc1ccc(C#N)c2ccccc12.O=C(O)C(F)(F)F`, the Inhibition worked out at 4%.

Turning to `COc1ccc(NC(=O)[C@H](CC(C)C)Nc2cc(C)nc(NCCOc3ccccc3)n2)cc1.O=C(O)C(F)(F)F`, the Inhibition is reported as 0%.

As to `COc1ccc(NC(=O)c2ccc(Br)c(C)c2)cc1N1CCN(CCCCc2ccccc2)CC1.O=C(O)C(=O)O`, the Inhibition amounted to 29%.

Consider `COc1cccc(NC(=O)NCCNc2ccnc(Nc3ccc(F)cc3)n2)c1`, for which the Inhibition came out at 18%.

`CN(Cc1ccc(C#N)cc1)C1CCN(c2cc(NC(=O)c3cccc(F)c3)ccn2)CC1.O=C(O)C(F)(F)F` returned an Inhibition of 9%.

On to `Cc1cc(NCCC(=O)Nc2ccccc2)nc(NCCc2cccnc2)n1.O=C(O)C(F)(F)F`, for which the Inhibition turned out to be 0%.

`Cc1cc(CN2CC[C@H](NC(=O)c3ccc(Cl)c(Cl)c3)C2)ccc1OC1CCN(Cc2ccccc2)CC1.O=C(O)C(F)(F)F` displayed an Inhibition of 59%.
